Assay outcomes from PubChem.
In the library only some 3% were active in any assay of this set; here they are far more common.
TbPYK inhibitor: blocks Trypanosoma brucei pyruvate kinase; Q57TT1; TbPYK enzyme, Kinase-Glo Plus ATP luminescence, 45 min; Potency, µM (doses to about 76.8 µM), usual class: inhibitors; actives 0.12% (n = 410,000); AID 624173; note: nearly all actives have a fitted effect of over 50% in size
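T. brucei PYK with substrate was exposed to pin-transferred compounds across a concentration series, then started with 130 uM ADP (final). After 45 min at room temperature, Kinase-Glo Plus luminescence was read, normalized and curve-fitted.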
Sm TGR block: S. mansoni TGR enzyme inhibition; Q962Y6; purified TGR, DTNB reduction, TNB absorbance 405 nm; Potency, µM (highest dose often 114 µM), usual class: inhibitors; actives 3% (n = 360,000); AID 485364; note: nearly all actives have a fitted effect of over 60% in size
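Kinetic colorimetric format: TGR-catalysed, NADPH-driven DTNB reduction monitored via TNB absorbance. Enzyme dispensed at 20 nM; compound exposure 15 min at room temperature before reaction start.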
LmPK inhibitor: inhibitors of Leishmania mexicana pyruvate kinase; Q27686; Potency, µM (doses to about 57.5 µM), hits mostly inhibitors; purified LmPK, Kinase-Glo ATP luminescence, 1 h; AID 1721; actives 0.37% (n = 290,000)
Target sequence (Q27686 whole entry, looked up): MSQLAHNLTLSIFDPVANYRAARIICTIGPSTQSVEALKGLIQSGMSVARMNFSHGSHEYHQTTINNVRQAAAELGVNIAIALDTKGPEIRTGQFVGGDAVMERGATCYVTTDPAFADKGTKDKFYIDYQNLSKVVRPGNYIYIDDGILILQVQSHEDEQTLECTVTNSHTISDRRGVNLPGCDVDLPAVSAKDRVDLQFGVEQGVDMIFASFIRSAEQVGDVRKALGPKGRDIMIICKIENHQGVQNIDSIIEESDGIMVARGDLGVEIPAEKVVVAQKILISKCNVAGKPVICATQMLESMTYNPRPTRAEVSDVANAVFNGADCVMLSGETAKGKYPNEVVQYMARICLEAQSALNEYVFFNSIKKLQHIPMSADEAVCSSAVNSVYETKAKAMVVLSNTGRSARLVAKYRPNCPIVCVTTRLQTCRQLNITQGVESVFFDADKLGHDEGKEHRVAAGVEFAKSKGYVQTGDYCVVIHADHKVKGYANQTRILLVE
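Purified LmPK (0.1 nM) converted ADP (0.1 mM) to ATP with PEP (0.5 mM) in imidazole buffer pH 7.2 with KCl and MgCl2, 1 h at room temperature. ATP was read by Kinase-Glo luminescence; data normalized to uninhibited and no-enzyme controls.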
RE007 growth inh: less growth of the S. pombe RE007 Vpr strain | S. pombe RE007 Vpr strain, BacTiter-Glo ATP luminescence, 24 h | Potency, µM (series often up to 92.2 µM), usual class: inhibitors | actives 0.21% (n = 360,000) | AID 651644; active = well fitted falling curve with a large enough effect; inconclusive = small, poorly fitted or top-dose-only effect; inactive = no such curve, though single readings can be large or run the other way; note: nearly all actives have a fitted effect of over 50% in size
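Fission yeast RE007 carrying one integrated HIV-1 vpr copy, seeded at OD 0.01 in PMG+AL medium with 23 nL pinned compound. Grown 24 h at 30 degrees; viability read by BacTiter-Glo luminescence after 5 min.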
Numbers stand for hits; – = inactive; ? = inconclusive; · = no result given; [ ] = dose if it differs, or a comment. Unless noted, calls come from the whole dose curve; as a rule, active = well fitted curve in the direction sought with a large enough effect; inconclusive = small, poorly fitted or top-dose-only effect, or another doubt; inactive = no such curve, though single readings can be large; an effect the other way counts as inactive or inconclusive.

SMILES	TbPYK inhibitor	Sm TGR block	LmPK inhibitor	RE007 growth inh
CCOC1=C2[C@@H](CN(S(=O)(=O)c3ccc(C)cc3)[C@H]2c2ccccc2)[C@H]2C(=O)N(c3ccccc3)C(=O)[C@H]2C1	–	·	·	–
COc1ccc(OC)c(CNC(=O)C2CCN(S(=O)(=O)N3CCCC3)CC2)c1	–	79µM	–	–
CC1=CC(C)(C)NC(=S)N1CCO	–	·	·	–
CCc1nnc(NC(=O)CSc2nc3c([nH]c4ccccc43)c(=O)n2-c2ccc(OC)cc2)s1	–	–	·	·
Cc1nn(CCc2n[nH]c(=S)n2C2CCCCC2)c(C)c1Br	12.6µM	–	7.94µM	–
CCOC(=O)/C(=C/c1ccc(OC(=O)c2ccccc2)cc1)C(C)=O	–	?	–	28.2µM
O=C(/C=C/c1cccc(F)c1)OCC(=O)N1CCc2ccccc21	–	·	·	–
CC#CCN1c2ccccc2[C@]23C[C@@H](C(=O)OC)N(S(=O)(=O)c4ccc(Br)cc4)C2=NC(C(=O)OC)=C(C(=O)OC)[C@H]13	·	·	–[11.5 µM]	·
CCc1nnc(NC(=O)CSc2ccc(-c3ccco3)nn2)s1	–	7.08µM	–	–
COC(=O)c1c(C)oc2ccc(N(C(C)=O)S(=O)(=O)c3ccccc3)cc12	–	–	–	–
O=C(CCNNC(=O)c1ccncc1)NCc1ccccc1	–	39.8µM	–	–[18.4 µM]
O=C(Oc1ccc(N(C(=O)c2ccncc2)S(=O)(=O)c2ccc(Cl)cc2)cc1)c1ccncc1	–	18µM	–	–
O=C(NCCn1cc(SCc2ccccc2Cl)c2ccccc21)c1cccs1	–	–	·	·
Cc1ccc(C)c(Cn2c(=O)n(CCCCC(=O)NCc3ccc4c(c3)OCO4)c(=O)c3ccccc32)c1	–	–	·	·
COc1ccc(NC(=O)Cn2nc(C)c3nn(-c4ccc(Cl)cc4)c(C)c3c2=O)cc1	–	–	·	·
S=C1NC2=C(CCC/C2=C\c2ccccc2)C(c2ccccc2)N1 (stereo not drawn)	?	–	–	–
Cc1ccc(SC(CC(=O)c2ccc(F)cc2)C(=O)O)cc1 (stereo not drawn)	–	0.5µM	–	?
Cc1ccc(NC(=O)Cn2c(=O)n(CCc3ccccc3)c(=O)c3c4c(sc32)CCCC4)c(C)c1	–	–	·	·
CC(C)NC(=O)CCCN1C(=O)c2ccccc2Sc2ncccc21	–	79.4µM	–	–
CC#CC[C@@H](C)[C@@H](O)/C=C/[C@H]1[C@H]2c3cccc(CCCC(=O)O)c3O[C@H]2C[C@@H]1O	–	·	·	·
O=C1/C(=C/c2cccnc2)CCC/C1=C\c1cccnc1	–	39.8µM	–	?
CC1(C(=O)NCc2cccnc2)CCN1C(=O)c1cccc(F)c1 (stereo not drawn)	–	·	·	–
COc1ccc(S(=O)(=O)/N=C2/C=CC(=O)C(C)=C2C)cc1	–	?	?	–
COCCNC(=O)c1ccc2c(=O)n(CCc3ccccc3)c(SCC(=O)CC(=O)OC)nc2c1	–	–	·	·
Nc1cccc2c1C(=O)N(C(=O)/C=C/c1cccc(Br)c1)C2=O	–	2.51µM	–	?
SMILES	TbPYK inhibitor	Sm TGR block	LmPK inhibitor	RE007 growth inh
O=c1[nH]c2ccc(Br)cc2c(-c2ccccc2)c1CN1CCOCC1	–	35.5µM	–	–
COc1ccc(N(C(=O)c2ccncc2)S(=O)(=O)c2cccs2)cc1	–	25µM	–	–
Cc1cccc(Nc2n[nH]c(=S)s2)c1C	?	–	–	–
COc1ccc(NC(=O)CCc2nnc3n(CC(C)C)c(=O)c4ccccc4n23)cc1	–	–	·	·
CCOC(=O)c1c(-c2ccc(C)o2)csc1N	–	–[11.4 µM]	–	–
O=C(Nc1ccc2oc(-c3cccnc3)nc2c1)c1ccc(-c2ccc(Cl)cc2)o1	–	32µM	·	·
COc1ccc(N(C(=O)c2ccncc2)S(=O)(=O)c2ccc(Cl)cc2)cc1	–	20µM	–	–
Cc1ccc(N=Cc2cc(Cc3ccccc3Cl)cc([N+](=O)[O-])c2O)c(O)c1	–	11µM	–	–
COc1cccc(NC(=O)CSc2cc(C)[nH]c(=O)n2)c1	–	–	·	·
COc1cc(O)oc1C=Nc1ccc(Cl)cc1Cl	–	79.4µM	–	–
COc1ccc(S(=O)(=O)NCCc2csc(-c3ccc(F)cc3)n2)cc1F	–	–	·	·
Cc1c(Cl)cccc1NC(=O)Cn1c(CCC(=O)O)ccc1-c1cccs1	–	–	·	·
NC(=O)C1CN(S(=O)(=O)c2ccc(Cl)cc2F)c2ccccc2O1 (stereo not drawn)	–	39.8µM	–	–
CCN(CC(=O)Nc1cc(Cl)ccc1C)C(=O)C1COc2ccccc2O1 (stereo not drawn)	–	20µM	·	–
Cn1cccc1/C=N/n1c(-c2ccccc2)n[nH]c1=S	?	–	7.9µM	–
COc1ccc(Cl)cc1NC(=S)NCCCN1CCCC1=O	–	50µM	–	–
O=C1NC(=S)S/C1=C1\Sc2ccccc2N1CCCS(=O)(=O)O	–	–	15.8µM	–
COc1ccc(OC)c(Nc2nc3ccccc3nc2-n2nc(C)cc2C)c1	–	–	·	·
NC(=O)c1sc2nc(-c3ccco3)ccc2c1N	–	?	–	–
COC(=O)c1c(C)oc(C)c1S(=O)(=O)N(Cc1ccccc1)C(C)C	–	31.6µM	–	–
Cc1ccc(C)c(-n2c(CCC(=O)O)ccc2-c2ccc(Cl)cc2)c1	–	?	·	·
CC(=C\C(=O)O)/C(=C/c1ccc(C)o1)C(=O)O	–	31.6µM	–	–
Oc1ccccc1N=Cc1c(O)ccc2ccccc12	–	28.2µM	–	–
CCOC(=O)c1c(-c2ccco2)csc1NC(=O)COC(=O)c1cnc(C)cn1	–	28.2µM	·	–
CSC(SC)=C(C#N)C(=O)c1ccccc1	–	11.2µM	–	–
SMILES	TbPYK inhibitor	Sm TGR block	LmPK inhibitor	RE007 growth inh
CC(=O)Nc1cccc2ccc(O)cc12	–	·	·	–
O=C(CSc1nc2cccnc2n1Cc1ccccc1)N1CCCC1	–	–	–	–
Cc1ccc(/C=C/S(=O)(=O)NCC(=O)OCC(=O)Nc2c(F)cccc2F)cc1	–	28.2µM	·	–
CC(C)(C)c1ccc(C(=O)CC(Sc2ccc(Cl)cc2)C(=O)O)cc1 (stereo not drawn)	?	11µM	–	–
CCN1CCOC(=O)C1CC(=O)Nc1cc(Cl)ccc1C (stereo not drawn)	–	7.94µM	·	·
OCC(CO)(CO)N=Cc1c(O)ccc2ccccc12	–	–	–	?
CCC(NC(=O)Nc1cc(Cl)ccc1OC)c1c(-n2cccc2)sc2c1CCN(C)C2 (stereo not drawn)	–	–	·	·
CNC(=O)/C(C#N)=C/c1cccc(Oc2ccccc2)c1	–	–	–	18µM
C=C1C(=O)OC2CC3(C)OC3CCC(C)=CC(OC(C)=O)C12 (stereo not drawn)	–	·	·	–
Oc1c(CN2CCN(c3ccccc3)CC2)cc(Br)c2cccnc12	–	40µM	–	–
